Laboratory results taken from PubChem BioAssay (NCI).
About 79,000 compounds went through this panel and 15% of them were active in at least one assay; those are over-represented in the sample as a whole. Activity calls are given as the source filed them. Cut-off read from the data, not from the text of the source: active = growth inhibition above about 70%; inactive = the rest.

Legend:
[1] = NCI Yeast Anticancer Drug Screen. Data for the rad52 strain (AID 147);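 note: 0% = growth of vehicle-treated control cultures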; settings: S. cerevisiae rad52 mutant growth inhibition, hits give high values
Summary of the method: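 Yeast strain carrying a DNA damage repair alteration was exposed to test compounds. Growth inhibition was measured relative to vehicle-treated controls.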

[2] = NCI Yeast Anticancer Drug Screen. Data for the wt1 strain (AID 149);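 note: 0% = growth of vehicle-treated wt1 cultures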; settings: S. cerevisiae wt1 strain (SPY 50644) growth inhibition, hits give high values
Summary of the method: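 The wt1 strain was treated with compounds, and growth was compared with vehicle-treated cultures to give inhibition.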

[3] = NCI Yeast Anticancer Drug Screen. Data for the rad50EPP+ strain (AID 151);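 note: 0% = growth of vehicle-treated control cultures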; settings: S. cerevisiae rad50 mutant strain, hits give high values
Summary of the method: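 Yeast strain carrying rad50 alteration (rad50EPP+) exposed to compounds; growth inhibition measured relative to vehicle-treated controls.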

[4] = NCI Yeast Anticancer Drug Screen. Data for the mgt1 strain (AID 153); settings: S. cerevisiae mgt1 mutant growth inhibition, hits give high values
Summary of the method: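 Yeast mgt1 strain (DNA repair/cell-cycle alteration panel) exposed to compounds; growth inhibition measured relative to vehicle-treated controls.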

[5] = NCI Yeast Anticancer Drug Screen. Data for the rad50 strain (AID 155);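 note: 0% = growth of vehicle-only cultures of the same strain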; settings: S. cerevisiae rad50 strain growth inhibition, hits give high values
Summary of the method: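 Cells are treated with compound, grown, and their growth is then scored against vehicle-only cultures of the same repair-deficient yeast strain.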

[6] = NCI Yeast Anticancer Drug Screen. Data for the mec2-1 strain (AID 157); settings: S. cerevisiae mec2-1 strain, hits give high values
Summary of the method: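 mec2-1 yeast strain, carrying an alteration in DNA damage repair or cell cycle control, was exposed to compounds; growth inhibition was measured relative to vehicle-treated controls.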

[7] = NCI Yeast Anticancer Drug Screen. Data for the rad14 strain (AID 159);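 note: 0% = growth of vehicle-treated control cultures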; settings: S. cerevisiae rad14 strain growth inhibition, hits give high values
Summary of the method: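 Readout: yeast growth inhibition, referenced to vehicle-only cultures. Strain bears a defined alteration in DNA damage repair.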

[8] = NCI Yeast Anticancer Drug Screen. Data for the sgs1 mgt1 strain (AID 161);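 note: 0% = growth of cultures given vehicle only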; settings: S. cerevisiae sgs1 mgt1 strain, hits give high values
Summary of the method: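 Growth of a repair-deficient yeast mutant was monitored after compound treatment and expressed as inhibition relative to vehicle-treated cultures.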

[9] = NCI Yeast Anticancer Drug Screen. Data for the CLN2oe strain (AID 163);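 note: 0% = growth of vehicle-only control cultures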; settings: S. cerevisiae CLN2oe strain, hits give high values
Summary of the method: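 Yeast cells carrying a defined cell-cycle control alteration were exposed to test compounds. Growth inhibition was scored against vehicle-treated control cultures.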

[10] = NCI Yeast Anticancer Drug Screen. Data for the cln2 rad14 strain (AID 165);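 note: 0% = growth equal to vehicle treated cultures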; settings: S. cerevisiae cln2 rad14 strain, hits give high values
Summary of the method: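 Yeast carrying cln2 and rad14 alterations (cell cycle control and DNA damage repair) were exposed to compounds. Growth inhibition was measured against vehicle-treated controls.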

[11] = NCI Yeast Anticancer Drug Screen. Data for the bub3 strain (AID 167); settings: S. cerevisiae bub3 mutant strain, hits give high values
Summary of the method: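 Part of a panel of yeast mutants defective in DNA damage repair or cell cycle regulation. Each strain is grown with compound, and inhibition is calculated relative to solvent-treated cultures.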

[12] = NCI Yeast Anticancer Drug Screen. Data for the wt2 strain (AID 169);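 note: 0% = growth of vehicle-treated yeast cultures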; settings: S. cerevisiae wt2 strain growth inhibition, hits give high values
Summary of the method: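 Yeast cells were exposed to test compounds, and growth inhibition was measured relative to vehicle-treated controls.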

[13] = NCI Yeast Anticancer Drug Screen. Data for the mlh1 strain (AID 171);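 note: 0% = growth of vehicle-treated control cultures of the same strain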; settings: S. cerevisiae mlh1 strain growth inhibition, hits give high values
Summary of the method: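 Yeast carrying a defined genetic alteration in DNA damage repair or cell cycle control were exposed to test compounds. Growth inhibition was measured relative to vehicle-treated controls.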

[14] = NCI Yeast Anticancer Drug Screen. Data for the sgs1 strain (AID 173);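 note: 0% = growth of vehicle-only control cultures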; settings: S. cerevisiae sgs1 mutant, hits give high values
Summary of the method: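 Yeast mutant strains carrying defined defects in DNA damage repair or cell cycle control were exposed to test compounds. Growth inhibition was scored against vehicle-treated controls.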

[15] = NCI Yeast Anticancer Drug Screen. Data for the mlh1 rad18 strain (AID 175); settings: S. cerevisiae mlh1 rad18 strain growth inhibition, hits give high values
Summary of the method: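 Growth inhibition of the yeast strain was measured after compound exposure and expressed relative to vehicle-treated controls. The strain carries defined defects in DNA damage repair.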

[16] = NCI Yeast Anticancer Drug Screen. Data for the rad18 strain (AID 177); settings: S. cerevisiae rad18 mutant growth inhibition, hits give high values
Summary of the method: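 Yeast carrying a defined DNA damage repair alteration were exposed to compounds. Growth inhibition was expressed relative to vehicle-treated controls.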

[17] = at 5.0 µM (retest, dose inferred, filed as 0.5)
[18] = at 50.0 µM (retest, dose inferred, filed as 5.0)

Measured: growth inhibition

CCCCCCCCSC1=C(Cl)C(=O)C(OC)=C(OC)C1=O
inactive: [1]; at 1.2 µM -25% | [1]; at 3.7 µM -19% | [1]; at 11.0 µM 15% | [1]; at 33.0 µM 53% | [2]; at 1.2 µM -55% | [2]; at 3.7 µM -23% | [2]; at 11.0 µM -17% | [2]; at 33.0 µM 0% | [3]; at 1.2 µM -29% | [3]; at 3.7 µM -44% | [3]; at 11.0 µM -1% | [3]; at 33.0 µM 18% | [4]; at 1.2 µM -30% | [4]; at 3.7 µM -41% | [4]; at 11.0 µM -24% | [4]; at 33.0 µM 17% | [5]; at 1.2 µM -25% | [5]; at 3.7 µM -16% | [5]; [17] 25% | [5]; at 11.0 µM -17% | [5]; at 33.0 µM 19% | [5]; [18] 68% | [5]; at 50.0 µM 22.6% | [6]; at 1.2 µM -37% | [6]; at 3.7 µM -30% | [6]; [17] 24% | [6]; at 11.0 µM -4% | [6]; at 33.0 µM 13% | [6]; [18] 68% | [6]; at 50.0 µM 54.1% | [7]; at 1.2 µM -32% | [7]; at 3.7 µM -11% | [7]; at 11.0 µM -14% | [7]; at 33.0 µM 2% | [7]; at 100.0 µM 66% | [8]; [17] 22% | [8]; [18] 10% | [8]; at 50.0 µM 69.1% | [9]; at 1.2 µM -16% | [9]; at 3.7 µM -6% | [9]; at 11.0 µM 21% | [9]; at 33.0 µM 33% | [10]; [17] 13% | [10]; [18] -24% | [10]; at 50.0 µM 35.1% | [11]; at 1.2 µM -40% | [11]; at 3.7 µM -30% | [11]; [17] 20% | [11]; at 11.0 µM -43% | [11]; at 33.0 µM -15% | [11]; [18] 6% | [11]; at 50.0 µM 59% | [11]; at 100.0 µM 57% | [12]; at 1.2 µM -31% | [12]; at 3.7 µM -19% | [12]; at 11.0 µM -46% | [12]; at 33.0 µM -11% | [13]; at 1.2 µM -38% | [13]; at 3.7 µM -31% | [13]; at 11.0 µM 6% | [13]; at 33.0 µM 27% | [14]; at 1.2 µM -42% | [14]; at 3.7 µM -27% | [14]; at 11.0 µM 8% | [14]; at 33.0 µM 3% | [15]; [17] 36% | [16]; at 1.2 µM -15% | [16]; at 3.7 µM -26% | [16]; at 11.0 µM 1% | [16]; at 33.0 µM 58%
active: [1]; at 100.0 µM 87% | [2]; at 100.0 µM 88% | [3]; at 100.0 µM 73% | [4]; at 100.0 µM 85% | [5]; at 100.0 µM 83% | [6]; at 100.0 µM 80% | [9]; at 100.0 µM 80% | [12]; at 100.0 µM 87% | [13]; at 100.0 µM 78% | [14]; at 100.0 µM 80% | [15]; [18] 84% | [15]; at 50.0 µM 79.3% | [16]; at 100.0 µM 85%
